# Test results from PubChem BioAssay.
# Several values for one entry are separate records, joined by “and”; a condition that tells them apart may be missing. Identical values can stand only once. Results filed as inconclusive are left out. Activity calls are given as the source filed them. Unless noted, no cut-off is given here; in the data, nearly all actives have AC50 up to about 26 µM.
# Legend:
# [1] = growth inhibition of DIPG glioma cells, dose response, cell-based, SU-DIPG-XVII, MIPE5.0, CellTiter-Glo, qHTS (AID 1347060); conditions: SU-DIPG-XVII viability, CellTiter-Glo ATP luminescence;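 note: cells exposed to compound for 48 hours before viability readout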
# [2] = growth inhibition of DIPG glioma cells, dose response, cell-based, JHH-DIPG-1, MIPE4.0, CellTiter-Glo, qHTS (AID 1347062; cut-off not given, nearly all actives have AC50 up to about 27 µM;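 note: cells exposed to compound for two days before readout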); conditions: JHH-DIPG-1 viability, CellTiter-Glo ATP luminescence
# [3] = growth inhibition of DIPG glioma cells, dose response, cell-based, SU-DIPG-IV, MIPE4.0, CellTiter-Glo, qHTS (AID 1347063; cut-off not given, nearly all actives have AC50 up to about 30 µM;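 note: compound exposure lasted 48 hours before the viability readout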); conditions: SU-DIPG-IV viability, CellTiter-Glo ATP luminescence
# [4] = growth inhibition of DIPG glioma cells, dose response, cell-based, SU-DIPG-XIII, MIPE5.0, CellTiter-Glo, qHTS (AID 1347064; cut-off not given, nearly all actives have AC50 up to about 23 µM;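 note: cells exposed to compound for 48 hours before the viability read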); conditions: SU-DIPG-XIII viability, CellTiter-Glo ATP luminescence
# [5] = viability loss in pontine glioma line – cell-based, SU-DIPG-XXV, MIPE5.0, CellTiter-Glo, qHTS, dose response (AID 1347065); conditions: CellTiter-Glo ATP luminescence;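 note: cells exposed to compound for 48 hours before ATP readout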
# [6] = JHH-DIPG-1 glioma cell viability, MIPE5.0 library, CellTiter-Glo luminescence, qHTS (AID 1347067); conditions: JHH-DIPG-1 glioma viability, CellTiter-Glo ATP luminescence;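 note: cells exposed to compound for 48 hours before readout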
# [7] = sensitizers of A549 cells to miR-34 induction, primary screen, imaging, A549 dox-inducible miR-34, nuclei and caspase counts (AID 1347080;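 active = compounds whose cell count with miR-34 switched on is under 0.7 times the count with it off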); conditions: A549 miR-34 inducible, Hoechst nuclei count, 48 h
# [8] = survival rescue of mitochondrial mutant cells in low glucose, primary screen, MELAS cybrids, Rieske KO mouse fibroblasts, CellTiter-Glo (AID 1508586;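 active = mean z-score across replicates of 1.96 or higher in either the MELAS or the Rieske mutant cell line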;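 note: z relative to plate mean and SD of compound and empty wells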)
# [9] = LFS_MB_P medulloblastoma growth inhibition, cell-based, chromothripsis tumors, cisplatin or BGB combos (AID 1671449; in the data active = inhibition above about 80%;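 note: cells exposed for 96 hours; 0% = vehicle DMSO and 100% = killing by high DMSO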); conditions: LFS_MB_P medulloblastoma cells
# [10] = HDN33 neuroblastoma growth inhibition, cell-based, chromothripsis tumors, cisplatin or BGB combos (AID 1671450; in the data active = inhibition above about 80%;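 note: cells exposed to compound for four days; 0% = vehicle DMSO and 100% = cell killing by high DMSO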); conditions: HDN33 neuroblastoma cells, stronger effect = higher value
# [11] = ICB984 medulloblastoma cell growth inhibition, synergistic combos for chromothripsis tumors, cisplatin or BGB combos (AID 1671451; call rule not given here;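 note: cells exposed for 96 hours before readout; 0% = vehicle DMSO and 100% = killing by high DMSO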); conditions: ICB984 medulloblastoma cells, drug combinations, stronger effect = higher value
# [12] = HTB85 osteosarcoma cell growth inhibition, synergistic combos for chromothripsis tumors, BGB or cisplatin IC20 combos (AID 1671453; in the data active = inhibition above about 80%;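 note: cells exposed for 96 hours before readout; 0% = vehicle DMSO and 100% = high DMSO killing control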); conditions: HTB85 osteosarcoma cells, drug combinations, stronger effect = higher value
# [13] = MDA-MB-436 breast carcinoma cell growth inhibition, synergistic combos for chromothripsis tumors, BGB or cisplatin combos (AID 1671458; call rule not given here;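 note: cells exposed for 96 hours; 0% = vehicle DMSO and 100% = killing by high DMSO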); conditions: MDA-MB-436 breast carcinoma growth inhibition, drug combinations, stronger effect = higher value
# [14] = growth inhibition of BT084 medulloblastoma cells, cell-based, ICGC_MB145, cisplatin and BGB IC40 combos (AID 1671461; in the data active = inhibition above about 80%;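 note: cells exposed to drugs for 96 hours; 0% = vehicle DMSO and 100% = high DMSO full killing control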); conditions: drug combinations, stronger effect = higher value
# [15] = growth inhibition of RCMB18 medulloblastoma cells, cell-based, cisplatin and BGB IC40 combos (AID 1671462; in the data active = inhibition above about 80%;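 note: cells exposed to compound for four days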); conditions: stronger effect = higher value
structure (smiles),measurement,setting,value
OCCNC1CCCc2c1[nH]c1ccc(-c3ccccc3)cc21 (centres undefined),AC50,[1],18.6 µM (active)
same,AC50,[2],26.4 µM (active)
same,AC50,[3],20.9 µM (active)
same,AC50,[4],13.2 µM (active)
same,AC50,[5],10.5 µM (active)
same,AC50,[6],10.5 µM (active)
CN(C)c1ccc(C(=O)NCCCCCCC(=O)NO)cc1,AC50,[1],1.48 µM (active)
same,AC50,[2],0.743 µM (active)
same,AC50,[3],1.05 µM (active)
same,AC50,[4],0.934 µM (active)
same,AC50,[5],0.934 µM (active)
same,AC50,[6],1.18 µM (active)
same,fold change,"[7]; stronger effect = lower value, cell number ratio, induced over uninduced",0.925 (inactive) and 1.16 (inactive)
same,fold change,[7]; measured here: relative caspase fold change +Dox/-Dox,1.2 and 1.01
same,cell count,"[7]; measured here: total cells with miR-34 induction, stronger effect = lower value",3030 and 2210
same,cell count,[7]; measured here: total cells without miR-34 induction,3270 and 1910
same,z-score,"[8]; MELAS cybrid survival, CellTiter-Glo 48 h, stronger effect = higher value",1.18 (inactive)
same,z-score,"[8]; Rieske KO mouse fibroblast survival, CellTiter-Glo 72 h",0.973
same,inhibition,"[9]; at 0.5 µM, stronger effect = higher value",-18.1% (inactive)
same,inhibition,"[9]; measured here: combination with BGB IC20, at 0.005 µM",-25.6%
same,inhibition,"[9]; measured here: combination with BGB IC40, at 0.005 µM",-22.1%
same,inhibition,"[9]; measured here: combination with BGB IC40, at 0.05 µM",-25.8%
same,inhibition,"[9]; measured here: combination with cisplatin, at 0.5 µM, stronger effect = higher value",-23.5%
same,inhibition,"[9]; measured here: combination with cisplatin, at 5 µM, stronger effect = higher value",107%
same,inhibition,"[10]; BGB combo, at 5 µM",97.7%
same,inhibition,[10]; at 0.5 µM,36.1% (inactive)
same,inhibition,"[10]; cisplatin combo, at 5 µM",99.4%
same,inhibition,"[10]; measured here: with BGB IC20 combination, at 0.5 µM",24.9%
same,inhibition,"[10]; measured here: with cisplatin IC20 combination, at 0.5 µM",50.9%
same,inhibition,"[10]; single agent, at 5 µM",99.1%
same,inhibition,"[11]; BGB IC20 combo, at 0.005 µM",6.17%
same,inhibition,"[11]; BGB IC40 combo, at 0.005 µM",7.19%
same,inhibition,"[11]; BGB IC40 combo, at 0.05 µM",87.6%
same,inhibition,[11]; at 0.5 µM,-20.5% (inactive)
same,inhibition,"[11]; cisplatin combo, at 0.05 µM",87.3%
same,inhibition,"[11]; cisplatin combo, at 0.5 µM",-6.9%
same,inhibition,"[11]; cisplatin combo, at 5 µM",-44.2%
same,inhibition,"[11]; measured here: 5 uM single agent, at 5 µM",-34.3%
same,inhibition,[12]; at 0.5 µM,28.6% (inactive)
same,inhibition,"[12]; measured here: with BGB IC20, at 0.5 µM",18.8%
same,inhibition,"[12]; measured here: with BGB IC20, at 5 µM",95.5%
same,inhibition,"[12]; measured here: with cisplatin IC20, at 0.5 µM",33.4%
same,inhibition,"[12]; measured here: with cisplatin IC20, at 5 µM",99.7%
same,inhibition,"[12]; single agent, at 5 µM",97.7%
same,inhibition,[13]; at 0.5 µM,5.27% (inactive)
same,inhibition,"[13]; measured here: BGB combination, at 0.5 µM",-2.54%
same,inhibition,"[13]; measured here: BGB combination, at 5 µM",46.7%
same,inhibition,"[13]; measured here: cisplatin combination, at 0.5 µM",-2.21%
same,inhibition,"[13]; measured here: cisplatin combination, at 5 µM",47.8%
same,inhibition,[14]; at 0.5 µM,27.2% (inactive)
same,inhibition,"[14]; cisplatin combination, at 0.5 µM",48.8%
same,inhibition,"[14]; cisplatin combination, at 5 µM",101%
same,inhibition,"[14]; measured here: BGB IC40 combination 0.05 uM, at 0.05 µM",2.96%
same,inhibition,"[14]; single agent, at 5 µM",104%
same,inhibition,[15]; at 0.5 µM,31.7% (inactive)
same,inhibition,"[15]; cisplatin combo, at 5 µM",93.3%
same,inhibition,"[15]; measured here: BGB IC40 combination, at 0.05 µM",-8.02%
same,inhibition,"[15]; measured here: combination with cisplatin, at 0.5 µM",62.9%
same,inhibition,"[15]; single agent, at 5 µM",89%
